Test results reported in PubChem BioAssay AID1159580 (chemical genetic matrix, 2015).
Several values for one entry are separate records, joined by “and”; a condition that tells them apart may be missing. Identical values can stand only once. About 2,000 (36%) of roughly 5,500 compounds were called active. Roughly 18% stayed inconclusive and do not appear here. No stated cut-off is given here; in the data, active means normalized growth mostly below about 0.91 (no sharp cut-off); inconclusive means no clear call, values can overlap the other calls; inactive means mostly above about 0.92. The list shows a part of the results.

Test: chemical genetic growth profiling, strain panel (AID 1159580);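 further: tested at 20 µM; growth read once vehicle control cultures reached saturation at 30 °C; 1 = growth at the plate median or of vehicle wells; lower values mean less growth of the strain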
Conditions: S. cerevisiae deletion strains, growth OD

Measured: normalized growth

Cc1ncc([N+](=O)[O-])n1CCO
inactive: locus YAL013W, strain DEP1, active compounds read low 0.989 | locus YAL021C, strain ccr4, active compounds read low 0.983 | locus YAL026C, strain drs2, active compounds read low 1 | locus YAL030W, strain snc1, active compounds read low 0.971 | locus YBL061C, strain skt5, active compounds read low 0.98 | locus YBR009C, strain hhf1, active compounds read low 1.01 | locus YBR021W, strain FUR4, active compounds read low 0.998 | locus YBR023C, strain chs3, active compounds read low 0.976 | locus YBR171W, strain sec66, active compounds read low 0.982 | locus YBR229C, strain ROT2, active compounds read low 0.944 | locus YBR231C, strain swc5, active compounds read low 0.999 | locus YBR279W, strain paf1, active compounds read low 0.975 | locus YCL011C, strain gbp2, active compounds read low 0.945 | locus YCL016C, strain dcc1, active compounds read low 0.968 | locus YCL029C, strain bik1, active compounds read low 0.986 | locus YCL061C, strain MRC1, active compounds read low 0.992 | locus YCL069W, strain vba3, active compounds read low 0.985 | locus YCR088W, strain abp1, active compounds read low 0.974 | locus YDL005C, strain med2, active compounds read low 0.968 | locus YDL035C, strain GPR1, active compounds read low 0.967 | locus YDL040C, strain nat1, active compounds read low 0.98 | locus YDL074C, strain BRE1, active compounds read low 1.02 | locus YDL101C, strain DUN1, active compounds read low 0.977 | locus YDL134C, strain PPH21, active compounds read low 0.978 | locus YDL185W, strain tfp1, active compounds read low 0.983 | locus YDL192W, strain arf1, active compounds read low 0.978 | locus YDR001C, strain nth1, active compounds read low 0.965 | locus YDR069C, strain doa4, active compounds read low 0.981 | locus YDR101C, strain arx1, active compounds read low 1.01 | locus YDR137W, strain rgp1, active compounds read low 0.967 | locus YDR150W, strain NUM1, active compounds read low 0.956 | locus YDR159W, strain sac3, active compounds read low 1.02 | locus YDR162C, strain NBP2, active compounds read low 0.968 | locus YDR195W, strain ref2 0.982 | locus YDR297W, strain sur2, active compounds read low 0.974 | locus YDR318W, strain mcm21, active compounds read low 0.999 | locus YDR334W, strain swr1, active compounds read low 0.941 | locus YDR335W, strain msn5, active compounds read low 0.971 | locus YDR388W, active compounds read low 0.997 | locus YDR392W, strain spt3, active compounds read low 0.956 | locus YDR502C, strain sam2, active compounds read low 0.98 | locus YEL003W, strain gim4, active compounds read low 0.989 | locus YEL037C, strain rad23, active compounds read low 0.976 | locus YEL061C, strain CIN8 (second series), active compounds read low 0.975 | locus YEL061C, strain CIN8, active compounds read low 0.979 | locus YER015W, strain faa2, active compounds read low 0.982 | locus YER016W, strain bim1, active compounds read low 0.984 | locus YER110C, active compounds read low 0.965 | locus YER111C, strain swi4, active compounds read low 0.981 | locus YER155C, strain BEM2 (second series), active compounds read low 1.03 | locus YER155C, strain BEM2, active compounds read low 1.01 | locus YER167W, strain BCK2, active compounds read low 0.988 | locus YFR010W, strain ubp6, active compounds read low 0.981 | locus YGL078C, strain dbp3, active compounds read low 0.973 | locus YGL086W, strain mad1, active compounds read low 0.982 | locus YGL167C, strain pmr1, active compounds read low 0.984 | locus YGL173C, strain kem1, active compounds read low 0.981 | locus YGL227W, strain vid30, active compounds read low 0.981 | locus YGL240W, strain doc1, active compounds read low 0.993 | locus YGL248W, strain PDE1, active compounds read low 0.976 | locus YGL253W, strain hxk2, active compounds read low 0.977 | locus YGR078C, strain PAC10, active compounds read low 0.98 | locus YGR135W, strain pre9, active compounds read low 0.991 | locus YGR229C, strain SMI1, active compounds read low 0.998 | locus YGR252W, strain gcn5, active compounds read low 0.904 | locus YHR013C, strain ard1, active compounds read low 0.948 | locus YHR027C, strain rpn1, active compounds read low 0.962 | locus YHR030C, strain SLT2, active compounds read low 0.985 and 1.07 | locus YHR079C, strain IRE1 (second series), active compounds read low 1.01 | locus YHR079C, strain IRE1, active compounds read low 1.05 | locus YHR094C, strain hxt1, active compounds read low 0.99 | locus YHR129C, strain ARP1, active compounds read low 0.994 | locus YHR142W, strain chs7, active compounds read low 0.933 | locus YHR200W, strain rpn10, active compounds read low 0.997 | locus YIL066C, strain RNR3, active compounds read low 0.97 | locus YIL073C, strain SPO22, active compounds read low 1.01 | locus YIL125W, strain kgd1, active compounds read low 0.989 | locus YIR030C, strain dcg1, active compounds read low 0.983 | locus YJL092W, strain hpr5, active compounds read low 0.985 | locus YJL095W, strain BCK1 (second series), active compounds read low 0.98 | locus YJL095W, strain BCK1, active compounds read low 1.02 and 1.04 | locus YJL115W, strain asf1, active compounds read low 0.958 | locus YJL129C, strain trk1, active compounds read low 0.968 | locus YJL134W, strain LCB3, active compounds read low 0.978 | locus YJL154C, strain vps35, active compounds read low 0.963 | locus YJL164C, strain tpk1, active compounds read low 0.996 | locus YJL166W, strain qcr8, active compounds read low 0.96 | locus YJL168C, strain set2, active compounds read low 0.993 | locus YJL187C, strain SWE1 (second series), active compounds read low 0.985 | locus YJL187C, strain SWE1, active compounds read low 0.981 | locus YJR043C, strain POL32, active compounds read low 1.02 | locus YJR066W, strain TOR1, active compounds read low 1.01
